The values below come from paper PMC7862700, “An all-to-all approach to the identification of sequence-specific readers for epigenetic DNA modifications on cytosine”.

Common to all, as to assay: DAPPL (digital affinity profiling via proximity ligation, sequencing); 10 mM Tris-HCl pH 7.5, 50 mM NaCl, 1 mM DTT, 4% glycerol, room temperature, 30 min; GST-TFs on glutathione beads, 16-mer random dsDNA library, 0.1% formaldehyde crosslink after washing; high values mean tight binding
Common to all, as to conditions: protein: recombinant; tags: N-terminal GST; dsDNA, one strand shown

The target of one experiment is ETV5 (Homo sapiens, UniProt P41161 1-510). A digest of the protocol:
(§1)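 Each value of binding signal is a hexamer's read frequency for a factor divided by the same hexamer's frequency in the tag-only sample. Barcoded, bead-captured GST fusions of human transcription factors made in yeast were pooled with that sample and incubated with 200 nmole of a random double-stranded 16-mer DNA library in Tris/NaCl/DTT/glycerol buffer at room temperature for 30 min. Washing, 0.1% formaldehyde crosslinking, proximity ligation, PCR and Illumina NextSeq500 sequencing followed.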

Another experiment deals with ETV6 (Homo sapiens, UniProt P41212 1-452). A digest of the protocol: as §1
Chain of ETV6 (P41212 whole entry): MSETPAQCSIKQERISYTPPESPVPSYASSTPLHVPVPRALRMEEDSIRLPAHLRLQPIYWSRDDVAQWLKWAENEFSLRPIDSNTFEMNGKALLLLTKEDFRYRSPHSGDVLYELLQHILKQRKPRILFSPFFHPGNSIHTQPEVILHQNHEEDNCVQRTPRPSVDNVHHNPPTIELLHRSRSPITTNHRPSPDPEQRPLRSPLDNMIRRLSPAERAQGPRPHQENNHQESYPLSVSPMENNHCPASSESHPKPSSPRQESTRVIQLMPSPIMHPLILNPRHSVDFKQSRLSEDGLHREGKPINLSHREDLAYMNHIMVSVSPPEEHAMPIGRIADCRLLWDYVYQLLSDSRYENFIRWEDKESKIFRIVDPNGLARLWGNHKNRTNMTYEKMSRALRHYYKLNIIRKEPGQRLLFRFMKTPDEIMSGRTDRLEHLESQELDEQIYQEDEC
Another experiment concerns the target T1, ERG (Homo sapiens, UniProt P11308 1-479).
T1 sequence: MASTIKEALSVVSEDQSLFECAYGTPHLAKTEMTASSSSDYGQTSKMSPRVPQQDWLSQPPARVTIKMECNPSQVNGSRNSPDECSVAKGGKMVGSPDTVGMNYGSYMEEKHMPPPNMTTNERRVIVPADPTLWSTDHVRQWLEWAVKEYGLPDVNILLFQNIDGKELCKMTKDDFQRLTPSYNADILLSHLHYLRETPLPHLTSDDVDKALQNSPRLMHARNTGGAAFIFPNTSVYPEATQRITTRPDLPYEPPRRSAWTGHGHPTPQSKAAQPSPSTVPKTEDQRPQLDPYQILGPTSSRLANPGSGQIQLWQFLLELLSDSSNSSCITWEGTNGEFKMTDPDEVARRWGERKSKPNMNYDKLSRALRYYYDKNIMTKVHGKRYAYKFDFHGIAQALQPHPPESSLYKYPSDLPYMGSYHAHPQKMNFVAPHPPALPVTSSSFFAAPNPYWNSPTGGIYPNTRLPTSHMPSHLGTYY
A digest of the protocol:
as §1

The target in another experiment is T2, EHF (Homo sapiens, UniProt Q9NZC4 1-300).
T2 sequence: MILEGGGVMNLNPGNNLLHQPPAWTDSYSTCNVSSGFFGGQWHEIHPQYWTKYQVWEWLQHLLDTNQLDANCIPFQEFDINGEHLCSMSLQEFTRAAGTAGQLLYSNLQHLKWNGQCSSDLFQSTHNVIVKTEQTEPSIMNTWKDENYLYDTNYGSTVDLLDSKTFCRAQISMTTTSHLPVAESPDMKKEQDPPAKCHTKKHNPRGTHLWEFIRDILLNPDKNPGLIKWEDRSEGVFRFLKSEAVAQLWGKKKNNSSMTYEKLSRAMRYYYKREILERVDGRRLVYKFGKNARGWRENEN
In short, it runs like this:
as §1

Another experiment has as its target SPIB (Homo sapiens, UniProt Q01892 1-262). A digest of the protocol:
as §1

Another experiment addresses ETV1 (Homo sapiens, UniProt P50549 1-477). In short, it runs like this: as §1
The target in the next experiment is T3, SPDEF (Homo sapiens, UniProt O95238 1-335).
T3 sequence: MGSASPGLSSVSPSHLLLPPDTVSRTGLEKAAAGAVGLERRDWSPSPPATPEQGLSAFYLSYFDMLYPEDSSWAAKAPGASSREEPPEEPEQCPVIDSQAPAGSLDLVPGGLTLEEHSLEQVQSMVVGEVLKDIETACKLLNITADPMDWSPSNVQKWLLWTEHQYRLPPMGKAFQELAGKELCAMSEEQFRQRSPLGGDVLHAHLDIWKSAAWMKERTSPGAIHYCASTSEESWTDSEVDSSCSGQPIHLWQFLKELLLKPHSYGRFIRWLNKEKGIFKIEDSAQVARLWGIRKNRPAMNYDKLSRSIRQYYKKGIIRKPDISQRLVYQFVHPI
A digest of the protocol:
as §1

The target of the next experiment is T4, ETV3 (Homo sapiens, UniProt P41162-2 1-143).
T4 sequence: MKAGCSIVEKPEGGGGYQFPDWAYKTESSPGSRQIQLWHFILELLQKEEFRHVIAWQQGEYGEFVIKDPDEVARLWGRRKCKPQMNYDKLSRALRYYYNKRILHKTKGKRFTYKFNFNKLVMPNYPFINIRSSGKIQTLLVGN
A digest of the protocol: as §1

The target of a further experiment is T5, ELK4 (Homo sapiens, UniProt P28324-2 1-405).
T5 sequence: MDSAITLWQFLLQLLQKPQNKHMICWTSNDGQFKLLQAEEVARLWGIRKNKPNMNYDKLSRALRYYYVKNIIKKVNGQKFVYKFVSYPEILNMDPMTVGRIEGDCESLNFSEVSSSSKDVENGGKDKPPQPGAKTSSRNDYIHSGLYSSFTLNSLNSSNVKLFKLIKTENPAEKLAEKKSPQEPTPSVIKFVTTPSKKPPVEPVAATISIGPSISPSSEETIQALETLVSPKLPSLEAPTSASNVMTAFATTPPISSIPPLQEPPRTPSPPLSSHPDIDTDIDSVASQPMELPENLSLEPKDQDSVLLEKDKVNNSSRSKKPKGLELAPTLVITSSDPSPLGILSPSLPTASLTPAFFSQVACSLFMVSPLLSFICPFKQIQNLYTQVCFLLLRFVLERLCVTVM
In short, it runs like this:
as §1

Another experiment concerns the target T6, ETV3L (Homo sapiens, UniProt Q6ZN32 1-361).
T6 sequence: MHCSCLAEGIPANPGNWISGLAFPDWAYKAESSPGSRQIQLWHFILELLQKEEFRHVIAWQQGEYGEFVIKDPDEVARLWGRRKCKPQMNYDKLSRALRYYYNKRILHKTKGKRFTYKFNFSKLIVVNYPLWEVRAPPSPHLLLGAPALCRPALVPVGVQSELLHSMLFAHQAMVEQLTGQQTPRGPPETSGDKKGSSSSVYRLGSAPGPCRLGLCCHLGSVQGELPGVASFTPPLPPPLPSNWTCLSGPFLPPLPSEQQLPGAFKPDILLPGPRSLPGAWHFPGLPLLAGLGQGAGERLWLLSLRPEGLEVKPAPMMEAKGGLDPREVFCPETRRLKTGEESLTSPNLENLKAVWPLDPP
A digest of the protocol:
as §1

The next experiment deals with T7, ETV7 (Homo sapiens, UniProt Q9Y603 1-341).
T7 sequence: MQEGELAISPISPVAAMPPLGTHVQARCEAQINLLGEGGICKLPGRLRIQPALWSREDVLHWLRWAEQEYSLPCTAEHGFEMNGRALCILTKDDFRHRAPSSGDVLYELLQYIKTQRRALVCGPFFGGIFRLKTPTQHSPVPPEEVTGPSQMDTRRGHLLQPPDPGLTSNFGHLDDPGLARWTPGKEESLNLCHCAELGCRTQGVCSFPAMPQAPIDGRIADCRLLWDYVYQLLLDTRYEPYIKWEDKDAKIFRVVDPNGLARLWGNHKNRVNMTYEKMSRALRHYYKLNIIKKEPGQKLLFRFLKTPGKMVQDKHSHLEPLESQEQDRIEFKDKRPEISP
In short, it runs like this:
as §1

In another experiment the target is T8, ELK1 (Homo sapiens, UniProt P19419 1-428).
T8 sequence: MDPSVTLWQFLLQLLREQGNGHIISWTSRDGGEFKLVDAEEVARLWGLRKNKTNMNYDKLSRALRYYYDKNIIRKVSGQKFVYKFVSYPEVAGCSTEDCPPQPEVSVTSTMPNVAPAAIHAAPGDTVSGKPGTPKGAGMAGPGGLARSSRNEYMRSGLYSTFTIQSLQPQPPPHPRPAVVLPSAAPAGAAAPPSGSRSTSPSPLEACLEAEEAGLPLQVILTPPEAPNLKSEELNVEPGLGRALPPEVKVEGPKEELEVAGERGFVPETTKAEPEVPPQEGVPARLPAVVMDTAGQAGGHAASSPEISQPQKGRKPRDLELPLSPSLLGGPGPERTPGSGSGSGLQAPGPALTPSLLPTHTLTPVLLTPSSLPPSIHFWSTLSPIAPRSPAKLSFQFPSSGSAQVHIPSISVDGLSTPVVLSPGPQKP
A digest of the protocol: as §1

The next experiment addresses ELF1 (Homo sapiens, UniProt P32519 1-619). A digest of the protocol: as §1
In the next experiment the target is SPI1 (Homo sapiens, UniProt P17947 1-270). In short, it runs like this:
as §1

In the next experiment the target is T9, ERF (Homo sapiens, UniProt P50548 1-548).
T9 sequence: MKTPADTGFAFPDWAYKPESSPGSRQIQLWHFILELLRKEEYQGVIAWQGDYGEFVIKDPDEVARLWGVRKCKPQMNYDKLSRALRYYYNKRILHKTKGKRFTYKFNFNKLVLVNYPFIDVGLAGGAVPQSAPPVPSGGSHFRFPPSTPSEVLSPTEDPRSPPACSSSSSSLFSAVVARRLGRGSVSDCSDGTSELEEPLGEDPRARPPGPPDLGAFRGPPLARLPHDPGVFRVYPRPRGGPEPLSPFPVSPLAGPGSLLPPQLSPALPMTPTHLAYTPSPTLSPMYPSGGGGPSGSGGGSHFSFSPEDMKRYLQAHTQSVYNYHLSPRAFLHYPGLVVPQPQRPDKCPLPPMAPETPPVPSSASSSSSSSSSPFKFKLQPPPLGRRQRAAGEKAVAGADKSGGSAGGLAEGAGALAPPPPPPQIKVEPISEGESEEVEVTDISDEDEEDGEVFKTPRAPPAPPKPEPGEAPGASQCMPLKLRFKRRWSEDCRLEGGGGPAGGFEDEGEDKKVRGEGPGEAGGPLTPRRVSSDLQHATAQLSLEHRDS
In short, it runs like this: as §1

Chain of ETV5 (P41161 whole entry, the tested form may be a part): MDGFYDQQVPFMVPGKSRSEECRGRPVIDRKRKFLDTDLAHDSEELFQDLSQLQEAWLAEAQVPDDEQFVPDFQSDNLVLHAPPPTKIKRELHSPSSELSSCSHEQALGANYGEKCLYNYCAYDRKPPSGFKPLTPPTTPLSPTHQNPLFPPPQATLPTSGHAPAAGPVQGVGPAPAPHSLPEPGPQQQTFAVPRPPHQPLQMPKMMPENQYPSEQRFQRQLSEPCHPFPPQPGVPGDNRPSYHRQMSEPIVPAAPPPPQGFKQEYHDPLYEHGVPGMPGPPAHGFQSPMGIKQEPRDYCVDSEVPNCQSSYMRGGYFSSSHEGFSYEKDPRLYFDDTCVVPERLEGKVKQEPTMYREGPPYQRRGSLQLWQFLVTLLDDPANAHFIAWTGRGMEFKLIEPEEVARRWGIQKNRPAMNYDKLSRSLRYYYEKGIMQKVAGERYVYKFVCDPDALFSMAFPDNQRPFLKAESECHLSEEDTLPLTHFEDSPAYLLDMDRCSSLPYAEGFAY
Chain of ETV1 (P50549 whole entry): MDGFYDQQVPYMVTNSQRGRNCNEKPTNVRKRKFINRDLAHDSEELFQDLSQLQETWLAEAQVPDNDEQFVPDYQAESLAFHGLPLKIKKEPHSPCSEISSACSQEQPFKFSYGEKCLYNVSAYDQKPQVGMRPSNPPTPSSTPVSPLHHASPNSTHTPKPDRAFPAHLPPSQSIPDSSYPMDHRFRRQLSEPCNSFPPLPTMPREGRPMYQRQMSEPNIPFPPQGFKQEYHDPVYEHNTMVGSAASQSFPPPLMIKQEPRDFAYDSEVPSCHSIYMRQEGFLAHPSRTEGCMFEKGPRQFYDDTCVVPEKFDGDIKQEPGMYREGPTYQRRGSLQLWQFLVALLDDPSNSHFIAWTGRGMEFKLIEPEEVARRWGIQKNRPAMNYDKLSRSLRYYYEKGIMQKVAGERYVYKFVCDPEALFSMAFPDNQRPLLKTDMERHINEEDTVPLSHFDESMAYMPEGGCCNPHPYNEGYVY
Chain of SPIB (Q01892 whole entry): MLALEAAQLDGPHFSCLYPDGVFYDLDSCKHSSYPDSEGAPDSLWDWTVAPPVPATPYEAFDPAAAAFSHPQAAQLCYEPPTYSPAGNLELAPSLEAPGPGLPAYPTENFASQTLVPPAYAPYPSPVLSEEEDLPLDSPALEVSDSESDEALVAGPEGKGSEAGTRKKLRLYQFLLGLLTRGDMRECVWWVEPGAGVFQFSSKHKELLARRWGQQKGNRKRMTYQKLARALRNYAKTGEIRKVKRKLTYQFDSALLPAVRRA
Chain of ELF1 (P32519 whole entry): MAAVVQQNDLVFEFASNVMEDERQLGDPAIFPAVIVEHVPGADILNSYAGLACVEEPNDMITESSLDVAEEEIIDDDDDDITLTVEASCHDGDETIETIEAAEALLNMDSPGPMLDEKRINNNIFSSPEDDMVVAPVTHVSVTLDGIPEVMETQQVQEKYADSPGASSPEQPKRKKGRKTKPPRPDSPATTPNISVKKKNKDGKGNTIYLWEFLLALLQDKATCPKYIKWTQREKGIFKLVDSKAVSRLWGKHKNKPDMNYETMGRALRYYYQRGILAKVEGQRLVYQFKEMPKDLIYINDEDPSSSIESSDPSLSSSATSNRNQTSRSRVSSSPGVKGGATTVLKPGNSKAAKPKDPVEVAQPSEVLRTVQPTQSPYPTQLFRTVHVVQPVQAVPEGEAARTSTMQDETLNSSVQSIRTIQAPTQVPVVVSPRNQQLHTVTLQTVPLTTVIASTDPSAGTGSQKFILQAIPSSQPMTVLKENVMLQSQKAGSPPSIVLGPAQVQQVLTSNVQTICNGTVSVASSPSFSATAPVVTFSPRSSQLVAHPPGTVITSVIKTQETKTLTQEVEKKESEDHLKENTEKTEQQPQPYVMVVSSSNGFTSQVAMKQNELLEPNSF

For CGGCAA, the binding signal with ETV5 is 1.02 fold enrichment (6-mer frequency, TF over GST control); in the experiment with ETV6, 1.02 fold enrichment (6-mer frequency, TF over GST control).

For GGATAC, the binding signal was 1.09 fold enrichment (6-mer frequency, TF over GST control) in the experiment with ERG; 1.01 fold enrichment (6-mer frequency, TF over GST control) with EHF; 1 fold enrichment (6-mer frequency, TF over GST control) with SPIB; 1.01 fold enrichment (6-mer frequency, TF over GST control) with ETV5; 1.06 fold enrichment (6-mer frequency, TF over GST control) with ETV1; 1.43 fold enrichment (6-mer frequency, TF over GST control) with SPDEF. Besides, the binding signal with ETV3 was 1 fold enrichment (6-mer frequency, TF over GST control).

Take AGCGGC: the binding signal with ETV5 is 1.03 fold enrichment (6-mer frequency, TF over GST control); with ELK4 it was 1 fold enrichment (6-mer frequency, TF over GST control); with ETV1, 1.09 fold enrichment (6-mer frequency, TF over GST control); with ETV3L it was 1.01 fold enrichment (6-mer frequency, TF over GST control); in the experiment with ETV7, 1.01 fold enrichment (6-mer frequency, TF over GST control); with ETV6 it was 1.15 fold enrichment (6-mer frequency, TF over GST control).

Turning to GTACCA, the binding signal with ELK1 was 1.04 fold enrichment (6-mer frequency, TF over GST control); with ELF1 it was 1.01 fold enrichment (6-mer frequency, TF over GST control); in the experiment with SPI1 it was 1.11 fold enrichment (6-mer frequency, TF over GST control); in the experiment with SPIB, 1.02 fold enrichment (6-mer frequency, TF over GST control); with ETV5 it was 1.07 fold enrichment (6-mer frequency, TF over GST control); in the experiment with ELK4, 1.09 fold enrichment (6-mer frequency, TF over GST control). Moreover, the binding signal with ETV1 is 1 fold enrichment (6-mer frequency, TF over GST control); with ERF it was 1.04 fold enrichment (6-mer frequency, TF over GST control); in the experiment with SPDEF, 1 fold enrichment (6-mer frequency, TF over GST control).
